In PubChem BioAssay:
Active and inactive are the calls of the source.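 Rule for the calls, unless noted: active = fluorescence slope after compound addition differing from the mean of all screened samples at 99.7% confidence, in either direction; inactive = the rest.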

Experiments:
[1] = inhibitors of TNFa-induced NFkB p65 translocation, primary screen, imaging, HUVEC, MLSMR starter and 10KST1 sets (AID 438;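 active = inhibition above 20% together with a positive visual image hit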;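 note: compound added about 3h40 before a 20 min TNFalpha stimulation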;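 for inhibition: signal is the nuclear over cytoplasmic p65 intensity ratio per well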); conditions: HUVEC TNFa-induced p65 nuclear translocation; cell count: measured here: nuclei count (cytotoxicity indicator), at 2.08 µM; inhibition: at 2 µM, stronger effect = higher value, 0% TNFa-plus-vehicle, 100% no-TNFa wells
[2] = inhibitors of mutant huntingtin aggregation, primary screen, imaging, exon1htt(103Q)mCFP cells, high-content imaging (AID 483;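 active = visual image review flags a hit and inhibition of aggregation exceeds 20%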;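 note: compound exposure lasted 3 days before fixation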;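 for nuclei count: percent of the per-plate median nuclei count of sample wells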); conditions: exon1htt(103Q)mCFP cell line, aggregate imaging, at 2 µM; inhibition of aggregation: stronger effect = higher value; nuclei count: measured here: cell count, toxicity
[3] = inhibitors of E-selectin induction by TNFa, primary screen, imaging, HUVEC, immunofluorescence, MLSMR starter and 10KST1 sets (AID 487;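 active = visually confirmed hit in the image check and inhibition above 20%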;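 for inhibition: signal is fraction of cell area covered by stained E-selectin grains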;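 for nuclei count: 100% = median nuclei count of all wells on the same plate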); conditions: HUVEC TNFalpha-induced E-selectin immunofluorescence imaging, at 2 µM; inhibition: stronger effect = higher value; nuclei count: measured here: cell number, toxicity
[4] = biological target: Voltage-gated potassium channel subunit beta-2 (Rattus norvegicus) (UniProt P62483); assay: KvBeta enzyme negative modulators, primary screen, biochemical, NADPH fluorescence (AID 622;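 active = fluorescence slope higher than the sample average by over 3 SD, cut at about -0.22 in these data, passing the limit was not always enough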;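 note: slope of raw intensity against log time taken from 70 to 1610 s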); conditions: recombinant KvBeta, 4-cyanobenzaldehyde reduction, at 10 µM, stronger effect = higher value
Chain of Voltage-gated potassium channel subunit beta-2 (Rattus norvegicus) (P62483 whole entry, looked up): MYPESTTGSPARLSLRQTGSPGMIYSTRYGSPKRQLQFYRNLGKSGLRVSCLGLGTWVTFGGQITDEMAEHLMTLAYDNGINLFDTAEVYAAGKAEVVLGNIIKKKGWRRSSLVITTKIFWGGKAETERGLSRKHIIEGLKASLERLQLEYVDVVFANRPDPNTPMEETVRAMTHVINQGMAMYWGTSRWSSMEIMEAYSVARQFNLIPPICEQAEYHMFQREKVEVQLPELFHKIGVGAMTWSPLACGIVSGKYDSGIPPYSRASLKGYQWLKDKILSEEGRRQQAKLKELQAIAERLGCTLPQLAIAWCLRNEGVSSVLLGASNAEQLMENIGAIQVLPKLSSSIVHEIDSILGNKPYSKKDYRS

[5] = biological target: Voltage-gated potassium channel subunit beta-2 (Rattus norvegicus) (UniProt P62483); assay: KvBeta positive modulators, primary screen, biochemical, NADPH fluorescence (AID 623;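 active = NADPH fluorescence slope more negative than the mean of all samples by about 3 SD, 99.7% confidence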;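 note: fluorescence intensity change per second fitted from 20 to 320 s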); conditions: Recombinant KvBeta, NADPH fluorescence decrease slope, 10 min; at 10 µM; stronger effect = lower value
[6] = biological target: Alpha-2C adrenergic receptor (Homo sapiens) (UniProt P18825); assay: modulators of alpha2C/GIRK thallium flux, primary screen, cell-based, HEK293 alpha2C/GIRK1/2 (AID 624); conditions: thallium flux BTC fluorescence, at 10 µM, actives lie on both sides;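 note: slope of fluorescence ratio to pre-addition baseline per second over 15 to 24 s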
Chain of Alpha-2C adrenergic receptor (Homo sapiens) (P18825 whole entry, looked up): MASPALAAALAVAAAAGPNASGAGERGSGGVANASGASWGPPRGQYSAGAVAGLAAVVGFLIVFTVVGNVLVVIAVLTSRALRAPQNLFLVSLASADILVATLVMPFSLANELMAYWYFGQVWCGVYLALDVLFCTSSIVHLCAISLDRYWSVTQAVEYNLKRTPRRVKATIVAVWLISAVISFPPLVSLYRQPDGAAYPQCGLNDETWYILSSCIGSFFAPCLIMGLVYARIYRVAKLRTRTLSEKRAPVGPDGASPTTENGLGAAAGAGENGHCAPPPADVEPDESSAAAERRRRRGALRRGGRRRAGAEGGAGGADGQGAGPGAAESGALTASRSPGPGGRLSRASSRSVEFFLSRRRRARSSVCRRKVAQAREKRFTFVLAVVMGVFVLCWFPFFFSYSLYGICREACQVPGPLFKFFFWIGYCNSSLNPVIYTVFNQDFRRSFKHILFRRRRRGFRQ

[7] = inhibitors of Sendai virus-induced IRF3 signaling, primary screen, TLR/RLR signaling modifier project, cell-based, Sendai virus stimulus, luciferase, 10K MLSCN set (AID 602276;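 active = inhibition at or above 50% at 10 µM; inactive = inhibition below 50%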;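 note: firefly luciferase from ISG56 promoter only with Renilla not read in this screen; 0% = Sendai virus plus DMSO and 100% = medium plus DMSO without virus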); conditions: HEK293 RL24 IRF3 luciferase reporter, at 10 µM, stronger effect = higher value
[8] = inhibitors of poly I:C-induced TLR3 signaling, primary screen, cell-based, poly I:C stimulus, luciferase, 10K MLSCN set (AID 602277;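 active = inhibition of the reporter signal at or above 50%; inactive = inhibition below 50%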); conditions: HEK293-TLR3 RL24 IRF3 luciferase reporter, at 10 µM, stronger effect = higher value

Structure (SMILES)	cell count [1]	inhibition [1]	inhibition of aggregation [2]	nuclei count [2] [%]	inhibition [3]	nuclei count [3] [%]	fluorescence slope [4]	NADPH fluorescence slope [5]	slope [6]	inhibition [7]	inhibition [8]
COc1ccc(N(C(=O)c2ccco2)S(=O)(=O)c2cc(OC)ccc2OC)cc1	568	4.3% (inactive)	7.3% (inactive)	97.7	25.3% (inactive)	93.2	-0.343 (inactive)	9.2e-06 (inactive)	0.00421 (inactive)	8.61% (inactive)	20.5% (inactive)
COCCOC(=O)c1cc(C(=O)c2cc(F)ccc2O)coc1=N	473	-11.2% (inactive)	8.5% (inactive)	107	-92.3% (inactive)	115	-0.597 (inactive)	-1.1e-05 (inactive)	0.00549 (inactive)	6.76% (inactive)	11% (inactive)
CCOC(=O)N1CCN(Cc2nc3c(c(=O)[nH]c(=O)n3C)n2Cc2cc(C)ccc2C)CC1	693	-2.2% (inactive)	-78% (inactive)	115	-103% (inactive)	119	-0.505 (inactive)	-5.3e-05 (inactive)	0.00433 (inactive)	19.2% (inactive)	27.4% (inactive)
CCCCCC(=O)N(CN1C(=O)CCC1=O)c1ccccc1	806	5.4% (inactive)	-9.8% (inactive)	100	21.6% (inactive)	111	-0.283 (inactive)	-4e-05 (inactive)	0.00618 (inactive)	9.92% (inactive)	13.3% (inactive)
Cc1ccc(S(=O)(=O)C2(C(=O)Nc3cccnc3)CC2)cc1	579	8.8% (inactive)	14.7% (inactive)	93.3	-126% (inactive)	98.8	-0.573 (inactive)	-2.5e-05 (inactive)	0.00528 (inactive)	9.66% (inactive)	28.7% (inactive)
CN1CCN(c2nc3c(c(=O)[nH]c(=O)n3C)n2CCSc2nc3ccccc3s2)CC1	503	-0.3% (inactive)	25.5% (inactive)	106	30.5% (inactive)	100	-0.578 (inactive)	-3e-05 (inactive)	0.00601 (inactive)	12.4% (inactive)	33.3% (inactive)
Cc1nn(-c2nc3ccccc3s2)c(C)c1Oc1ccccc1O	591	-9.8% (inactive)	-19.1% (inactive)	107	-154% (inactive)	161	-0.437 (inactive)	-2.9e-06 (inactive)	0.00527 (inactive)	2.14% (inactive)	-97.7% (inactive)
CCOC(=O)N1CCN(C(=O)c2ccc(CS(=O)(=O)c3ccc(OC)cc3)o2)CC1	516	2% (inactive)	-23.5% (inactive)	90.7	8.5% (inactive)	133	-0.39 (inactive)	2.2e-05 (inactive)	0.0059 (inactive)	14.8% (inactive)	23.8% (inactive)
CCOP(=O)(c1ccc(N(C)C)cc1)C(O)c1c(Cl)cccc1Cl (stereo not drawn)	220	-3.5% (inactive)	20% (inactive)	99.5	-64.5% (inactive)	96.2	-0.521 (inactive)	-3.5e-05 (inactive)	0.00411 (inactive)	12.4% (inactive)	19.2% (inactive)
COCCn1cc(C(=O)c2ccccc2OCC(=O)Nc2cc(C)on2)cc(C#N)c1=O	455	5.8% (inactive)	-23.9% (inactive)	77.9	-7% (inactive)	97.9	-0.368 (inactive)	6.2e-06 (inactive)	0.00464 (inactive)	9.82% (inactive)	15.9% (inactive)
COCCNC(=O)CN1CCC(NC(=O)Nc2ccc(C(F)(F)F)cc2)CC1	515	0.8% (inactive)	-24.7% (inactive)	70.9	-85% (inactive)	96.8	-0.296 (inactive)	-4.5e-05 (inactive)	0.0053 (inactive)	5.43% (inactive)	3.51% (inactive)
CCCN1C(=O)c2cc(C(=O)O)ccc2C1O (stereo not drawn)	817	8.1% (inactive)	21.4% (inactive)	103	-95.2% (inactive)	118	-0.514 (inactive)	-2.2e-05 (inactive)	0.00732 (inactive)	4.49% (inactive)	13.6% (inactive)
Cc1cccc(NC(=O)CC2NC3CCCCC3NC2=O)c1 (stereo not drawn)	384	-4.8% (inactive)	-8.2% (inactive)	81	6.9% (inactive)	106	-0.358 (inactive)	-2.9e-05 (inactive)	0.00297 (inactive)	13.5% (inactive)	14.2% (inactive)
O=C1CCCc2c1nn(-c1ccccc1)[n+]2[O-]	563	7.1% (inactive)	-12.3% (inactive)	107	-32.5% (inactive)	108	-0.426 (inactive)	-2.2e-05 (inactive)	0.00571 (inactive)	2.04% (inactive)	5.41% (inactive)
C=Cn1c(N2CCOCC2)nc2c1c(=O)[nH]c(=O)n2C	719	0.9% (inactive)	-2.7% (inactive)	62.9	21.8% (inactive)	115	-0.412 (inactive)	-2.2e-05 (inactive)	0.00579 (inactive)	20% (inactive)	20.4% (inactive)
CC(C)C(=O)Nc1ccc(-c2nc3cccnc3o2)cc1	413	6.7% (inactive)	12.8% (inactive)	109	23.3% (inactive)	107	-0.262 (inactive)	4.8e-06 (inactive)	0.0065 (inactive)	-33.7% (inactive)	-147% (inactive)
CC(C)(C)NC(=O)CN(C(=O)C1CSC(=O)C1)c1ccc2c(c1)OCCO2 (stereo not drawn)	612	2.9% (inactive)	7.5% (inactive)	95.8	7.1% (inactive)	108	-0.362 (inactive)	-6.7e-05 (inactive)	0.00456 (inactive)	-11.9% (inactive)	-7.89% (inactive)
CCOC(=O)N1CCN(Cc2ccccc2F)CC1	485	-3.8% (inactive)	15.1% (inactive)	91.4	-26% (inactive)	91.5	-0.581 (inactive)	-2e-05 (inactive)	0.00418 (inactive)	12.5% (inactive)	13.4% (inactive)
O=C(CCCN1C(=O)c2ccccc2C1=O)NCc1cccnc1	709	-7.1% (inactive)	-4.8% (inactive)	102	-120% (inactive)	134	-0.42 (inactive)	-2.4e-06 (inactive)	0.00753 (inactive)	8.03% (inactive)	8.47% (inactive)
CCCCn1c(SCC(=O)OCC)nc2c1c(=O)[nH]c(=O)n2C	611	-0.3% (inactive)	5.2% (inactive)	97.5	7.7% (inactive)	84.3	-0.499 (inactive)	-2.6e-05 (inactive)	0.00682 (inactive)	13.7% (inactive)	21.6% (inactive)
Cc1ccc(S(=O)(=O)N2CCN(C(=O)c3cc(=O)[nH]c4ccccc34)CC2)c(C)c1	539	-11.9% (inactive)	-23.6% (inactive)	100	5.3% (inactive)	162	-0.5 (inactive)	-2.6e-05 (inactive)	0.00525 (inactive)	17.3% (inactive)	31% (inactive)
COc1ccc(NS(=O)(=O)c2coc(C(N)=O)c2)cc1Cl	734	-6.3% (inactive)	24% (inactive)	86.4	-27.2% (inactive)	116	-0.605 (inactive)	1.2e-05 (inactive)	0.00632 (inactive)	6.28% (inactive)	29.4% (inactive)
O=C1CC(Sc2nnc(-c3ccccc3)o2)C(=O)N1c1ccccc1 (stereo not drawn)	677	-1.1% (inactive)	3.6% (inactive)	105	-12.2% (inactive)	91.1	-0.404 (inactive)	-6.5e-05 (inactive)	0.00487 (inactive)	4.52% (inactive)	3.11% (inactive)
COc1ccc(C(=O)NC(=O)CSc2nnc(-c3ccco3)n2-c2ccccc2)cc1	447	14.6% (inactive)	-9.6% (inactive)	104	-9.4% (inactive)	107	-0.324 (inactive)	-7e-05 (inactive)	0.0052 (inactive)	5.3% (inactive)	10.1% (inactive)
CC1CN(C2CCCCC2)c2nc3c(c(=O)[nH]c(=O)n3C)n2C1 (stereo not drawn)	234	-2% (inactive)	-5.5% (inactive)	77.6	4.4% (inactive)	108	-0.642 (inactive)	3.4e-05 (inactive)	0.00609 (inactive)	13.1% (inactive)	40.3% (inactive)
CCOCCCNC(=O)C(c1ccccc1)N(Cc1ccc2c(c1)OCO2)C(=O)CNC(C)=O (stereo not drawn)	220	10.9% (inactive)	0.6% (inactive)	94.8	-63.6% (inactive)	95.1	-0.562 (inactive)	-2.1e-05 (inactive)	0.00624 (inactive)	10.2% (inactive)	16.2% (inactive)
COc1ccc(-c2c(=O)n(OCc3ccccn3)c3ccccc3[n+]2[O-])cc1OC	398	3.3% (inactive)	-10.4% (inactive)	104	-22.9% (inactive)	110	-0.385 (inactive)	-3.7e-09 (inactive)	0.00593 (inactive)	-2.61% (inactive)	-16.8% (inactive)
O=C(Nc1ccc(F)cc1)NC1CCN(Cc2nnnn2Cc2ccco2)CC1	849	0% (inactive)	-19.5% (inactive)	94.3	-2.9% (inactive)	113	-0.501 (inactive)	-4.4e-05 (inactive)	0.00571 (inactive)	-9.98% (inactive)	0.354% (inactive)
